Compounds with a hit are over-represented: about 6% of the library has one in this group of screens.
D3 ag: qHTS of D3 Dopamine Receptor Agonist: qHTS; max activation, %; D(3) dopamine receptor (Homo sapiens), P35462; AID 652048, 2013; 0.58% of 410,000 active; D3R DiscoveRx beta-arrestin cells, luminescence, 90 min; in the data active = max activation above about 30%; note: 0% is about no effect
Target sequence (P35462 whole entry, looked up): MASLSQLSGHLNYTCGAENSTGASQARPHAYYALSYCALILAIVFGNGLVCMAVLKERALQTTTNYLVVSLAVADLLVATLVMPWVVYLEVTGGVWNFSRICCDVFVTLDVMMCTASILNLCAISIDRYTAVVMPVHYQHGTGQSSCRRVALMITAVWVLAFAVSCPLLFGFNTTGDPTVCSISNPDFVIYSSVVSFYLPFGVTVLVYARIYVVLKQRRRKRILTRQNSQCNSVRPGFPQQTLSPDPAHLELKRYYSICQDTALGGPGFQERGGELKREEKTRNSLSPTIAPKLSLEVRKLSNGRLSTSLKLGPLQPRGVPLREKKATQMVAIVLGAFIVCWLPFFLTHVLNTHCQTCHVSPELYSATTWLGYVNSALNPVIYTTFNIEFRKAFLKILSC
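Agonist-mode cell screen: cells plated at 1500/well and incubated overnight at 37 °C, then exposed to library compounds for 90 min at 37 °C. Detection reagent was added for 30–60 min at room temperature, and luminescence was read.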
D1 PAM: Potentiators of Human D1 Dopamine Receptor: qHTS. D(1A) dopamine receptor (Homo sapiens), P21728. HEK293 TREx D1 cells, calcium flux, dopamine EC20 potentiation. potentiation, % at 10 µM. 0.036% of 360,000 active; in the data active = potentiation above about 30%; note: 0% is about no effect
DRD3 antagonist: qHTS of D3 Dopamine Receptor Antagonist: qHTS | D(3) dopamine receptor (Homo sapiens), P35462 | D3R cells, DiscoveRx beta-arrestin luminescence, antagonist mode; stronger effect = lower value | max response, negative = inhibition, % | 2.5% of 360,000 active; in the data active = max response below about -50%; note: % is set by controls: 0 for no effect and ±100 for the full control effect
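Cells expressing the human receptor were seeded at 1500 cells/well, incubated overnight at 37 degrees C in 5% CO2, then exposed to library compounds with dopamine controls for 90 minutes at 37 degrees C before luminescent detection.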
D1 ag: Allosteric Agonists of the Human D1 Dopamine Receptor: qHTS | HEK293 T-REx D1 cells, calcium flux, agonist mode | activation, % at 2 µM | 1% of 360,000 active | AID 504660, 2011; in the data active = activation above about 30%; note: 0% is about no effect
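Agonism was scored from calcium flux recorded over 180 s (1 read/s) after pintool compound addition, following a 10-cycle baseline. Cells were inducible force-coupled HEK293 TREx D1, plated overnight at 30 C and loaded with no-wash calcium dye.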
D1 antag: Antagonist of Human D 1 Dopamine Receptor: qHTS. D(1A) dopamine receptor (Homo sapiens), P21728. HEK293 TREx D1 cells, calcium flux, dopamine EC80; stronger effect = lower value. activity change, negative = inhibition, % at 10 µM. 3.2% of 360,000 active; in the data active = activity change below about -30%; note: % is set by controls: 0 for no effect and ±100 for the full control effect
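HEK293 T-REx cells expressing inducible, force-coupled D1 receptor; no-wash Ca dye, 30–90 min RT. Cmpd → 180 s read at 1 Hz → EC80 DA → 180 s read.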
Starred values were filed as active, the others as inactive; ? = inconclusive; nt = no result shown.

SMILES | D3 ag | D1 PAM | DRD3 antagonist | D1 ag | D1 antag
COc1ccc(C2C(C#N)=C3NC(=O)c4c(sc5c4CCCCC5)N3C3=C2C(=O)CC(C)(C)C3)cc1 (stereo not drawn) | -12 | -4 | -87* | 1 | 5
O=c1cc(-c2ccc(O)c(O)c2)oc2cc(O)cc(O)c12 | 43* | 4 | 55 | 8 | 23
FC(F)(F)c1cc(C(F)(F)F)c2ccc(N3CCOCC3)nc2n1 | 5 | -6 | 12 | 0 | -2
CCn1c2ccccc2c2cc(NC(=O)c3coc(=O)c(Br)c3)ccc21 | nt | -5 | nt | 15 | -32*
NC(=O)CSc1nccn1Cc1ccccc1 | -7 | -12 | -11 | 3 | 17
O=S(=O)(c1ccc(-c2cnc(C3CC3)o2)cc1)N1CCN(c2ccc(F)cc2)CC1 | -19 | 0 | nt | 16 | -10
O=C(Nc1cnc2ccccn2c1=O)c1ccc(F)cc1 | 0 | -5 | 13 | 3 | 4
Cc1c(Cl)cccc1NC(=O)CCn1cnnn1 | 6 | -2 | nt | 0 | 1
COc1ccc(CNC[C@H]2O[C@@H](n3ccc(=O)[nH]c3=O)[C@H](O)[C@@H]2O)cc1OC | -6 | nt | -59* | nt | nt
CCNc1ccc(Br)cc(C(=O)/C=C/c2c(Cl)cccc2Cl)c1=O | -4 | -7 | -66* | 2 | -10
Cc1ccc(-c2nc(N)s[n+]2-c2ccccc2)cc1 | -3 | 3 | 12 | 1 | -37*
CNC(=O)/C(C#N)=C/c1cn(CC(=O)NCc2ccco2)c2ccccc12 | -6 | 2 | -3 | -3 | -10
Clc1cccc(-c2ccc(/C=N/n3cnnc3)o2)c1Cl | -1 | -5 | 39 | 1 | -61*
Cc1ccsc1C(=O)NCC(=O)OCc1ccccc1 | -10 | -8 | -26 | 3 | -30*
CCN1CCN(c2cc(C)c3cc(NC(=O)c4cc(OC)c(OC)c(OC)c4)ccc3n2)CC1 | -26 | 0 | nt | -1 | 7
O=C(COC(=O)c1cnccn1)c1ccc(C2CCCCC2)cc1 | 4 | 9 | -13 | 3 | -6
N#CC(NC(=O)OCc1ccccc1)c1ccccc1 (stereo not drawn) | -17 | -4 | -54* | 1 | 0
COCCn1c(SCC(=O)N2CCC(C)CC2)nc2c([nH]c3ccccc32)c1=O | 7 | -8 | 11 | 4 | -6
CC(C)CC(NC(=O)C1CCC(C)CC1)C(=O)NCc1cccnc1 (stereo not drawn) | -3 | -8 | 3 | 1 | 2
Oc1ccc(C=NC2CCCCC2)cc1 | -2 | -8 | 4 | 1 | -35*
CC(C)(C)C1CCc2c(C(=O)NNC(=O)/C=C/C(=O)O)csc2C1 (stereo not drawn) | 1 | -5 | 2 | 1 | -32*
Cc1ccc(NC(=O)CSCC(=O)Nc2ccccc2C(=O)NC2CC2)cc1 | -15 | -3 | -7 | 0 | 15
CN(C(=O)c1cccc(NC(=O)c2cccs2)c1)c1ccccc1 | -2 | -1 | 27 | 0 | 1
Cc1ccc(-c2c(C(=O)N3CCN(c4cccc(C)c4)C(C)C3)oc(=O)c3ccccc23)cc1 (stereo not drawn) | 9 | -3 | nt | -1 | -37*
COCCN(C(=O)c1oc2ccccc2c1COC)c1c(N)n(CC(C)C)c(=O)[nH]c1=O | 2 | 8 | 2 | 0 | 25
SMILES | D3 ag | D1 PAM | DRD3 antagonist | D1 ag | D1 antag
CC(C)CN(CCCNC(=O)c1cn(C)c2ccc(S(=O)(=O)N(C)C3CCCCC3)cc2c1=O)CC(C)C | -4 | 2 | nt | 1 | -7
O=S(=O)(c1ccccc1)C(Br)S(=O)(=O)c1ccccc1 | 4 | nt | 8 | nt | nt
O=C(Nc1nnc(S(=O)(=O)N2CCc3ccccc32)s1)c1cccc(Cl)c1 | -11 | -1 | nt | 1 | -7
C=CCc1ccc(OCC(O)CN2CCc3ccccc3C2)c(OC)c1 (stereo not drawn) | -18 | -2 | -100* | 6 | 15
Cc1cccc(NC(=O)COC(=O)c2ccc3nc(C)c(C)nc3c2)c1 | -1 | nt | -58* | nt | nt
Nc1nc(-c2ccccc2)c(N=Nc2ccccc2Cl)s1 | -8 | 0 | -59* | 6 | -6
Cc1cccc(N2CCN(C(=O)c3cc4c(=O)n(C)c5ccccc5c4n3C)CC2)c1C | -9 | 3 | 0 | 3 | 0
CN(C)S(=O)(=O)c1ccc(Cl)c(NC(=O)C2CCN(S(=O)(=O)c3cccs3)CC2)c1 | 0 | -8 | 16 | 6 | -17
CCOC(=O)C(Cc1c[nH]c2ccccc12)NC(=O)COc1ccc(CC)cc1 (stereo not drawn) | 7 | 0 | nt | 3 | 1
Oc1c(Br)cc(Br)cc1CNc1cnc2ccccc2c1 | 4 | -1 | 2 | 16 | -14
Cc1cc(OCCN2CCN(S(=O)(=O)c3ccccc3F)CC2)ccc1C(C)C | -16 | -12 | 0 | 22 | 3
CCN(CC)S(=O)(=O)c1cc(C(=O)Nc2ccncc2)ccc1Cl | -12 | -7 | -14 | 20 | -31*
CC(=O)N[C@@H](CC(=O)N[C@@H](CCC(=O)O)C(=O)O)C(=O)O | -6 | nt | nt | nt | nt
Cc1ccc(NC(=O)c2cc(-c3cccs3)nc3ccccc23)nc1 | 7 | -11 | 75 | 1 | -48*
Cc1cc(C(=O)NNC(=O)CCN2CCN(c3ccccc3)CC2)c2ccccc2n1 | 8 | -3 | ? | 3 | 0
O=C(Nc1ccc(Cl)c(C(F)(F)F)c1)c1nc2ccccc2nc1N1CCCCC1 | 1 | 0 | nt | 15 | 13
N#CCCn1c2ccccc2c2nc3ccccc3nc21 | -4 | -1 | -52* | 1 | -6
Cc1nc2ccc(NC(=O)c3sccc3C)cc2s1 | -8 | -6 | ? | 1 | -39*
C/C=C\C=C/C(=O)Nc1cccc(C2=NOC3(C2)C[C@H](C(N)=O)N(C(=O)CC)C3)c1 (stereo partly drawn) | 31* | 0 | -5 | 6 | -13
Cc1cc(C)nc(SCc2csc(N)n2)n1 | 4 | -4 | -51* | 1 | -9
O=[N+]([O-])c1ccc(O)c(NC(=S)Nc2ccccc2)c1 | -7 | 2 | -78* | 3 | nt

Assay outcomes deposited in PubChem by National Center for Advancing Translational Sciences (NCATS).
